PMC4336329 (PLoS ONE, 2015)
About 14,000 (4.5%) of roughly 310,000 compounds showed an effect of 50% or more. Effects have a minus sign here. The list comes from a sample in which strong results are over-represented; it also holds similar structures and randomly drawn compounds.

Molecular target: human ether-à-go-go-related gene (hERG) potassium channel (human, UniProt Q12809)
Assay: primary screen, population patch clamp on CHO cells stably expressing hERG; higher = less effect of the substance
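Note: peak tail current of the secondary pulse compared with the same well before compound.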

Sequence of human ether-à-go-go-related gene (hERG) potassium channel (Q12809 whole entry, looked up): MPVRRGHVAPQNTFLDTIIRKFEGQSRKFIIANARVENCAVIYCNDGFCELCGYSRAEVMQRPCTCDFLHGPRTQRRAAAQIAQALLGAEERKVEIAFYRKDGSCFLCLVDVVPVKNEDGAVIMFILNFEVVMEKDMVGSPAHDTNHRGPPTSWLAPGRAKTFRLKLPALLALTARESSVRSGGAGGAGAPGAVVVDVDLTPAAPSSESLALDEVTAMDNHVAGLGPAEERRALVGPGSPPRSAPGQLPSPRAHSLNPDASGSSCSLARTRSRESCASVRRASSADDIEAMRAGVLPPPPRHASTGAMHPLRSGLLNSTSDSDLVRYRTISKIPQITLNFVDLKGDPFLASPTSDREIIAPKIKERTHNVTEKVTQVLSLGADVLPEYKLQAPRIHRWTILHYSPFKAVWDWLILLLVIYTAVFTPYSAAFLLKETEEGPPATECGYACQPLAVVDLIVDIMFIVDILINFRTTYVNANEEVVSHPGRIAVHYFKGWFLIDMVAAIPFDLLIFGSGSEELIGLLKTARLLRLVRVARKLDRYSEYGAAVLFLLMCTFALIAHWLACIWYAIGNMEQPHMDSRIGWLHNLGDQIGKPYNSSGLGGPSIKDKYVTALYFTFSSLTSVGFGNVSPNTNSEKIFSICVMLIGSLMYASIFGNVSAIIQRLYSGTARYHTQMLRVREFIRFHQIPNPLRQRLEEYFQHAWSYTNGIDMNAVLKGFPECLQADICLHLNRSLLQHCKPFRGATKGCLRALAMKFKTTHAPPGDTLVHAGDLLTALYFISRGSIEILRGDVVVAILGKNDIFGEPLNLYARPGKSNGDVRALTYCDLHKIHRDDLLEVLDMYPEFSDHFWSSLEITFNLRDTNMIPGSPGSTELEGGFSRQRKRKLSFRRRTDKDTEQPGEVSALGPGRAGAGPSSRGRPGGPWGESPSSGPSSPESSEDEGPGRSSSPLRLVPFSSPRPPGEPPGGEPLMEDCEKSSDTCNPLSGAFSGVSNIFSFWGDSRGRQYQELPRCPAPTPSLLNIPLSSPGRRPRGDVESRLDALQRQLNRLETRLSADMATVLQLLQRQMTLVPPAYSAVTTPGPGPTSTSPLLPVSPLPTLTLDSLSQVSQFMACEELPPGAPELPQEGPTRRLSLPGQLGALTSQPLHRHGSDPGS

Row | Compound | hERG current change (%, negative = inhibition) at 10uM [%]
1 | CCN(c1cccc(C)c1)C(C(=O)Nc1ccc(OC)cc1)c1cc2c(cc1[N+](=O)[O-])OCO2 (stereo not drawn) | 21.1
2 | Cc1nnc(NC(=O)CN2CCN(Cc3ccc(F)cc3Cl)CC2)s1 | 8.45
3 | COC(=O)c1ccc(NC(=O)CSc2nc(N)c(NC(=O)c3ccc(Br)o3)c(=O)[nH]2)cc1 | 20.8
4 | O=C1CCC(=O)N1CC(O)COc1ccccc1 (stereo not drawn) | 4.87
5 | CS(=O)(=O)N1CCN(c2ccc(NC(=O)COc3ccccc3)cc2)CC1 | 0.0465
6 | CCC(C)N(CC(=O)NCc1ccc(OC)cc1)C(=O)c1csnn1 (stereo not drawn) | -18.3
7 | CC1Cc2ccccc2N1C(=O)COC(=O)C1=COCCO1 (stereo not drawn) | -7.1
8 | CCOC(=O)c1c(NCC(C)C)c2ccccc2[nH]c1=O | -1.01
9 | CC(C)(C)c1ccc(C(=O)NCCC(=O)Nc2cc(Cl)ccc2N2CCOCC2)cc1 | -2.31
10 | CC(=O)N1CCN(Cc2nc3cc([N+](=O)[O-])ccc3n2C)CC1 | -4.94
11 | Cc1cccn2c(=O)c3cc(C(=O)NCc4ccco4)c(=N)n(CCc4ccccc4)c3nc12 | -76.5
12 | CC(NC(=O)/C(=C\c1cccc([N+](=O)[O-])c1)NC(=O)c1ccco1)C(=O)O (stereo not drawn) | 39.2
13 | COc1ccccc1C(=O)Nc1ccnn1C1CCN(Cc2ccc3nonc3c2)CC1 | -72.1
14 | CC1CN(C)C(C)C/C1=N\Oc1ccc([N+](=O)[O-])cc1.Cl (stereo not drawn) | -78.6
15 | O=C(CSc1nc(=O)n(CCCN2CCOCC2)c2c1CCCC2)Nc1cccc([N+](=O)[O-])c1 | -67.7
16 | COc1ccc(OCCn2ccnc2)cc1 | 12.4
17 | Cl.OC(CNCc1ccncc1)c1ccccc1 (stereo not drawn) | 6.97
18 | O=C(CSc1nnc(-c2ccccn2)n1-c1ccccc1)Nc1ccc2c(c1)OCO2 | 1.81
19 | CCO[C@H]1c2c(ccc3ccc(=O)oc23)OC(C)(C)[C@@H]1O | 20.9
20 | C/C(=C/c1ccccc1)C(=O)N1CCN(c2ccc(F)cc2)CC1 | -42.2
21 | O=C(Cc1csc(-c2ccccc2)n1)NCc1ccco1 | -1.66
22 | COc1ccc(/C(N)=N/OC(=O)c2ccc([N+](=O)[O-])c(C)c2)cc1OC | -16.5

Row | Compound | hERG current change (%, negative = inhibition) at 10uM [%]
23 | CCOc1cc(CN2CCc3c([nH]c4ccccc34)C2)ccc1OC | -19
24 | CN(C(=O)COC(=O)c1cn(C)c2ccccc12)C1CCCCC1 | 6.55
25 | CCn1c(SCC(=O)Nc2ccc3c(c2)OCO3)nnc1-c1ccccc1O | 7.21
26 | COCC(C)NC(=O)CSc1nc2nn(-c3ccccc3)c(=O)c-2c2n1CCCCC2 (stereo not drawn) | 8.5
27 | O=C(Nc1ccccc1)C1=C[C@@H](c2ccccc2)C[C@@H](OCc2ccc(CO)cc2)O1 | 2.2
28 | CN(C)S(=O)(=O)N1CCc2ccc(NC(=O)c3ccc(C(F)(F)F)cc3)cc2C1 | 25.4
29 | CC(=O)OCCNC(=O)c1cc2ccccc2oc1=O | 9.06
30 | CN(C)/C=N/C(=S)Nc1cc(Cl)cc(Cl)c1 | 27.2
31 | Cn1c(=O)c2c(nc(CN3CCCCC3)n2CCCc2ccccc2)n(C)c1=O | -29.1
32 | c1ccc2sc(C3CCN(Cc4nnnn4Cc4ccc5c(c4)OCO5)CC3)nc2c1 | -8.73
33 | CN(C)CCNC(=O)c1ccc2c(c1)N(Cc1ccc(F)cc1)CCS2 | -32.8
34 | CCN1CCN(C(=S)Nc2ccc3nc4n(c(=O)c3c2)CCCCC4)CC1 | 1.83
35 | CCN1CCN(c2c(Cl)cccc2NC(=O)c2cc3ccccc3o2)CC1 | -23.4
36 | Cc1ccc(S(=O)(=O)N(Cc2ccc(Cl)cc2)c2ccccc2C(=O)NCc2cccnc2)cc1 | -52
37 | CCOc1cc(CNc2nn[nH]n2)ccc1OCC(=O)NC(C)(C)C | 13.2
38 | Cl.OC(COC(c1ccc(Cl)cc1)c1ccc(Cl)cc1)CN1CCN(c2ccccn2)CC1 (stereo not drawn) | -82.4
39 | Cc1ccc(CSC2=Nc3ccccc3C3=NC(CCC(=O)NCc4ccco4)C(=O)N23)cc1 (stereo not drawn) | -68.8
40 | CCSc1nnc(CNc2ccc(F)cc2)n1CC1CCCO1 (stereo not drawn) | -15.1
41 | O=C(NCc1ccccc1Cl)C1CCN(S(=O)(=O)c2ccc(F)cc2)CC1 | -45.6
42 | Cc1cccc(N(CC(O)CN2CCCC2)S(=O)(=O)c2ccccc2)c1 (stereo not drawn) | -57
43 | O=C(CCSc1ccc(Cl)cc1)NCc1ccncc1 | -32.7
44 | CCOc1c2ccc(C(=O)NCCCCc3ccccc3)cc2nn1CC | -14.1

Row | Compound | hERG current change (%, negative = inhibition) at 10uM [%]
45 | Cc1c(C)c2cc(Cl)c(OCC(=O)NCCCn3ccnc3)cc2oc1=O | -2.59
46 | CCc1ccc(Nc2n[n+](-c3ccccc3)c(-c3ccc(N(CC)CC)cc3)s2)cc1.[Cl-] | -36
47 | CC(=O)N1CCN(C(=O)c2ccc(-c3cccc(C(F)(F)F)c3)o2)CC1 | -53.5
48 | CCN1CCN(C(=O)c2c(-c3c(Cl)cccc3Cl)noc2C)CC1 | 20.9
49 | CCc1ccc2nc(N(CCCN(C)C)C(=O)c3ccc(S(=O)(=O)N4CCCC4)cc3)sc2c1.Cl | -67.7
50 | Cc1ccc2c(c1)C1CN(C)CCC1N2C(=O)c1ccccc1NS(=O)(=O)c1cccc(C(F)(F)F)c1.Cl (stereo not drawn) | -48.5
51 | Brc1cccc(CNCCc2ccc3c(c2)OCO3)c1.O=C(O)C(=O)O | -24.9
52 | O=C(Nc1cccc(O)c1)C1CCCN1C(=O)OCc1ccccc1 (stereo not drawn) | -7.35
53 | O=C(O)c1cc(-c2cccc(Cl)c2)nc2nc(N3CCCCC3)sc12 | 8.18
54 | O=C(NCCNC(=O)c1ccccc1F)c1ccco1.O=C(O)C(=O)O | 13.9
55 | CCc1ccc(NC(=O)C2CCN(c3ncnc4c3nc3n4CCCCC3)CC2)cc1 | -6.35
56 | Cc1ccc2[nH]c(=O)c(CN(CCCN3CCOCC3)Cc3nnnn3C3CCCC3)cc2c1 | -54.5
57 | Cc1cc(Cl)cc(Cl)c1OCCN1CCCC1 | -55
58 | CCOc1ccc(N=C(/C(C(=O)C(=O)N2CCOCC2)=C(\O)c2ccccc2)c2ccccc2)cc1 | 27.7
59 | COc1ccccc1C(=O)N1CCN(Cc2c[nH]c3ccccc23)CC1.O=C(O)C(=O)O | -19.7
60 | Cc1ccn2c(C(=O)N/N=C/c3ccc(CNC(=O)C(=O)Nc4ccc(C)c(C)c4)o3)c(C)nc2c1 | -57
61 | COC(=O)c1ccccc1S(=O)(=O)Nc1ccc(OC)nc1 | -0.17
62 | Cc1ccc(-c2ccc(=O)n(CC(=O)NCc3ccco3)n2)cc1 | -10
63 | CCOc1cc2c(cc1C=O)OC(C)C2 (stereo not drawn) | 22.1
64 | COc1ccccc1NC(=O)c1cc(=O)[nH]c2ccccc12 | 33.4
65 | CC(=O)N/C(=C\c1ccccc1)C(=O)OCc1ccc(F)cc1 | -0.974
66 | COc1ccc2[nH]c3c(=O)n(CCc4ccccc4)cnc3c2c1 | -6.62

Row | Compound | hERG current change (%, negative = inhibition) at 10uM [%]
67 | COc1ccc(NC(=O)c2cccc3cccnc23)cc1S(N)(=O)=O | 29.2
68 | COC(=O)c1ccc(CN2C(=O)NC3(CCCCC3)C2=O)cc1 | 11.2
69 | Cn1c(=O)c2c(nc(CN3CCOCC3)n2CCN2CCOCC2)n(C)c1=O | 3.09
70 | NNC(=O)c1sccc1OCc1ccc(Cl)cc1 | 2.41
71 | CC1CCC(NC(=O)CCCn2sc3ccccc3c2=O)CC1 (stereo not drawn) | 15.4
72 | O=C(Nc1ccc(N2CCN(C(=O)c3ccco3)CC2)cc1)c1ccco1 | 20.7
73 | CN1CCN(C(CNC(=O)Nc2ccc(Cl)cc2)c2ccc(F)cc2)CC1 (stereo not drawn) | -56.3
74 | CCN(CC)C(=O)/C(=C\c1ccc(Br)cc1)NC(=O)c1ccccc1OC | -27.3
75 | COc1ccc(CCn2c(=N)c(C(=O)NCc3ccco3)cc3c(=O)n4cccc(C)c4nc32)cc1 | -75.6
76 | Cc1nn(Cc2ccccc2Cl)c(C)c1NC(=O)Cn1nc([N+](=O)[O-])c(Cl)c1C | 7.21
77 | Cc1cc(O)ccc1N/C=C(\C#N)c1nc2ccccc2o1 | 10.2
78 | O=C(Cc1ccc(Br)cc1)N1CCN(c2ccc(F)cc2)CC1 | -49.9
79 | O=S(=O)(c1ccc(Cl)cc1)N1CCN2CCCC2C1 (stereo not drawn) | -6.01
80 | COC(=O)C1CN(C(=O)COc2cccc(C)c2C)c2ccccc2O1 (stereo not drawn) | -6.63
81 | O=C(O)CC1S/C(=N\N=C/c2ccccc2)N(c2ccc(O)cc2)C1=O (stereo not drawn) | 13.4
82 | ClCc1csc(N/N=C/c2cccs2)n1 | 11.8
83 | CNC(=O)c1nn(-c2ccccc2)ccc1=O | -1.51
84 | CC(=O)c1ccc(NC(=O)C(C)N(C)CC(=O)Nc2cccc(F)c2)cc1 (stereo not drawn) | -17.3
85 | COc1ccc(S(=O)(=O)NC(C)CCc2ccccc2)cc1 (stereo not drawn) | -3.49
86 | O=[N+]([O-])c1nn(-c2ccccc2)n(O)c1=NC1CCN(Cc2ccccc2)CC1 | -58.1
87 | CCOc1cccc(=[NH+]C2CCCCC2)c2c(C)n(C)c(C)c12.[O-][Cl+3]([O-])([O-])[O-] | -70.3
